D2 antagonist: antagonists of human D2 dopamine receptor; P14416; HEK293 TREx D2 cells, calcium flux, dopamine EC80; inhibition, % at 10 µM; hit rate 2% among 340,000; AID 485344; in the data active = inhibition above about 30%; inactive = below that, where a call was filed; also: 0% is about no effect
Target sequence (P14416 whole entry, looked up): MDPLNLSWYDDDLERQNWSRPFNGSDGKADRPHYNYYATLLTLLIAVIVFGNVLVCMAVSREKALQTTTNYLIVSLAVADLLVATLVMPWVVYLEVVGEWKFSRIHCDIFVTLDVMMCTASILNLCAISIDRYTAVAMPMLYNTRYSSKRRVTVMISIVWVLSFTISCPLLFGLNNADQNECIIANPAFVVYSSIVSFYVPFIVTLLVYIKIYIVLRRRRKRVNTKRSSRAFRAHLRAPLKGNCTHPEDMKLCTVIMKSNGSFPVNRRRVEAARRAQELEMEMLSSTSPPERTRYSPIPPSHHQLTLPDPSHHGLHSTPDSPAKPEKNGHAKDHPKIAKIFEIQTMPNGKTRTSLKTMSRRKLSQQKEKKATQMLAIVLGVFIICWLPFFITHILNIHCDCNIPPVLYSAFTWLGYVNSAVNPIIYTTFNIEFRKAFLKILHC
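Read-out: kinetic calcium fluorescence (1 cycle/s) in inducible HEK293 T-REx D2 cells after an EC80 dopamine addition that followed 180 s compound preincubation. Loss of the dopamine response indicates antagonism.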
D2 ag-1: agonists of human D2 dopamine receptor (beta-arrestin); P14416; DiscoveRx PathHunter D2 beta-arrestin, luminescence, 90 min; 100% = 57 uM dopamine signal; activation, % (concentration not given with the values); hit rate 0.084% among 360,000; AID 624465; in the data active = activation above about 40%
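Agonist mode: compounds alone added to overnight-plated D2 PathHunter cells for 90 min at 37 C, with 57 uM final dopamine (EC100) defining full response. Beta-arrestin recruitment detected by chemiluminescent reagent, read after 1 h at ambient temperature.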
D2 PAM-1: potentiates the human D2 dopamine receptor allosterically; DiscoveRx D2 beta-arrestin cells, luminescence, 90 min; 100% = 57 uM dopamine signal; potentiation, % (concentration not given with the values); hit rate 0.23% among 360,000; in the data active = potentiation above about 50%
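PathHunter beta-arrestin assay in DiscoveRx D2 cells. Compounds were added with an EC20 of dopamine (50 nM final) for 90 min at 37 deg C. Luminescence was read 1 h after detection reagent, with 57 uM dopamine as the EC100 control.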
D2 PAM-2: D2 dopamine receptor (human) potentiation | P14416 | potentiation, % at 10 µM | HEK293 T-REx D2, calcium flux, EC20 dopamine potentiation | hit rate 0.34% among 340,000;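 active = potentiation over 3 SD above the plate norm, cut at about 30% in these data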; also: 0% is about no effect
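Primary screen. Calcium kinetics in induced HEK293 T-REx D2 cells: compound pre-addition 180 s, EC20 dopamine, 180 s more.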
D2 ag-2: activates the human D2 dopamine receptor. P14416. HEK293 T-REx D2 cells, calcium flux agonist mode. activation, % at 2 µM. hit rate 0.53% among 340,000. AID 485358;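 active = activation over 3 SD above normal in the single-dose calcium agonist read, cut at about 30% in these data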; also: 0% is about no effect
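Tetracycline-induced HEK293 T-REx cells with force-coupled D2 receptor, plated overnight at 30 C, loaded with no-wash calcium dye. After a 10 s baseline, compound was pin-added and calcium flux read kinetically for 180 s; calcium rises flagged agonists.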
* = called active by the depositor; ? = inconclusive; nt = no result shown. Hits are enriched below; roughly 2.4% of the tested compounds scored in any of these assays.

SMILES	D2 antagonist	D2 ag-1	D2 PAM-1	D2 PAM-2	D2 ag-2
Cc1ccc(C)c(S(=O)(=O)N2CCN(C(=O)C3CCN(c4ncnc5sc(C)c(C)c45)CC3)CC2)c1	-1	-4	-9	2	1
COc1ccccc1OCCCCN1CCN(C(c2ccccc2)c2ccccc2)CC1	61*	-3	-14	-19	25
O=[N+]([O-])c1ccc(C2Nc3cccc4cccc(c34)N2)cc1	-19	?	80*	4	1
COc1cccc(-n2nnc3c(=O)n(CC(=O)OCc4ccccc4)cnc32)c1	-7	2	5	50*	0
Cc1ccc(S(=O)(=O)N2CCOCC2)cc1C(=O)OC(C)C(=O)c1ccccc1 (configuration not stated)	37*	-4	-3	-2	-1
CN(C(=O)CSc1nc2ncccc2o1)c1ccc(F)cc1	nt	nt	nt	nt	0
Cc1cc(NS(=O)(=O)c2ccc(NC(=O)c3ccc(Cl)cc3[N+](=O)[O-])cc2)no1	41*	-5	?	-1	1
CCN(CC)CCn1c(NCc2cccc(OC)c2)nc2ccccc21	44*	-6	-39	-19	0
COc1ccc(Cn2ccn(Cc3cccc(Cl)c3)c(=O)c2=O)cc1	nt	nt	nt	3	0
O=C(CSc1nnc(COc2ccc(F)cc2)o1)N1CCCCC1	97*	-3	1	-15	0
CCC(C)NCCOc1ccc(C)cc1[N+](=O)[O-] (configuration not stated)	54*	-4	-21	-21	0
Cn1c(=O)c2c(-c3ccc(OC(F)F)cc3)cc(-c3ccccc3)nc2n(C)c1=O	-3	-4	-3	3	0
CC(C)C(=O)NC(C)C(c1cccs1)N1CCOCC1 (configuration not stated)	-13	-3	7	10	0
Cc1cccc(N2CCN(C(=O)CS(=O)(=O)c3cccc4nsnc34)CC2)c1C	nt	nt	nt	11	1
COc1nc(C)ccc1-c1noc(-c2ccncc2)n1	-20	-1	-8	38*	0
Cc1ccc(-c2nc(CS(=O)(=O)CC(=O)NCc3cccc(F)c3)c(C)o2)cc1	12	1	-2	7	nt
Cc1cc(=O)oc2cc(OCC(=O)Nc3c(C(C)C)cccc3C(C)C)ccc12	nt	nt	nt	0	-2
COCc1ccc(C(=O)N(C)C2CCCN(Cc3ccccc3F)C2)o1 (configuration not stated)	12	-1	-11	-8	0
CC(NC(=O)c1ccc(NC(=O)c2nsc3ccccc23)cc1)c1ccccc1 (configuration not stated)	nt	nt	nt	4	nt
COc1ccccc1CNCC(=O)Nc1cc(S(=O)(=O)N2CCCCC2)ccc1C	nt	?	-8	nt	nt
O=S(=O)(c1ccc(Cl)cc1)n1cccn1	40*	-2	-1	-7	1
Cc1ccc(C(=O)N2CCOCC2)cc1S(=O)(=O)Nc1cccc(C)c1C	42*	-2	-2	-1	0
CCN(CC)CCNC(=S)Nc1ccc2nc3n(c(=O)c2c1)CCCCC3	-13	-3	-4	-5	1
CCOC(=O)C1CCCN(Cc2nc(N)nc(Nc3ccccc3)n2)C1 (configuration not stated)	46*	-3	-36	-20	0
CS(=O)(=O)N(CCc1ccccc1)CC(N)=O	31*	-6	3	-23	0
SMILES	D2 antagonist	D2 ag-1	D2 PAM-1	D2 PAM-2	D2 ag-2
CCOC(=O)C1(CCc2ccccc2)CCN(Cc2cnc(N(C)C)s2)CC1	51*	1	-16	-20	9
COc1ccc(NS(=O)CCCc2ccccc2)cc1 (configuration not stated)	nt	0	0	nt	nt
Cc1sc(NC(=S)NC(=O)c2ccco2)c(C(N)=O)c1C	-6	-3	-3	4	0
COc1ccccc1N1CCN(CC(=O)Nc2ccc(Cl)c(C(F)(F)F)c2)CC1	81*	3	-19	-30	1
CN1C(=O)[C@H]2[C@@H](/C=C/c3ccccc3)N3C(=O)CN(Cc4ccccn4)C(=O)[C@@]3(C)[C@H]2C1=O	3	-4	-6	-1	0
CCn1c(=O)c(C(=O)NNC(=O)c2cccc(Cl)c2)c(O)c2ccccc21	12	5	-3	45*	18
Cc1cc(C)n(CC2CC(=O)N(c3cc(Cl)cc(Cl)c3)C2=O)n1 (configuration not stated)	31*	0	8	-5	0
COc1ccc(N2CC(C(=O)Nc3nc4ccc(OC)cc4s3)CC2=O)cc1 (configuration not stated)	-12	-1	1	1	1
Cc1ccc(NC(=O)CSc2nc(=O)n(CCCN3CCOCC3)c3c2CCCC3)cc1F	31*	-2	-32	3	-3
COc1ccccc1C(=O)NCc1nc2cccnc2n1Cc1ccc(F)cc1	nt	nt	nt	13	0
O=Cc1ccc(-c2cccs2)s1	nt	-1	-19	nt	nt
O=C(Cc1cc(=O)[nH][nH]1)N/N=C/c1ccccc1Cl	-13	-1	2	9	0
CCCCC1CCC(C(=O)Nc2ccccc2N2CCOCC2)CC1 (configuration not stated)	33*	-1	17	11	1
Cc1ccc(-c2cn3c(n2)sc2cc(C(=O)NC4CCCCCC4)ccc23)c(C)c1	nt	nt	nt	5	-1
O=C(Nc1cccc(C(=O)N2CCOCC2)c1)C1CC1	nt	-2	-4	nt	nt
OC1CCN(C(=S)NCCc2ccccc2)CC1	2	0	-4	0	0
CCN(CC(=O)Nc1c(F)cccc1F)C(=O)Cc1c(C)nc2ccccc2c1C	4	-6	-9	0	0
COc1cccc(OCCNCc2ccccc2)c1	41*	-1	-13	-30	2
CC(=O)N1CCC2(CC1)C(C#N)=C(N)Oc1c2sc2nc(C)cc(C)c12	-4	-2	-15	6	0
CSc1ccccc1NC(=O)CN(C)C(C)C(=O)NCc1ccc2c(c1)OCO2 (configuration not stated)	nt	-5	-3	nt	nt
COc1ccc(-n2ccnc2SCC(=O)Nc2nnc(C)s2)cc1	nt	nt	nt	-7	1
Cc1oc(-c2ccccc2F)nc1CN1CCC(C(=O)NCCC2=CCCCC2)CC1	32*	-4	-8	2	6
CC(=O)c1ccc(OCC(O)CN2CCN(CC(O)COc3ccc(C(C)=O)cc3)CC2)cc1 (configuration not stated)	-11	-1	1	-1	0
CCC(CO)Nc1ccn2nc(-c3cccs3)cc2n1 (configuration not stated)	nt	14	-10	nt	nt

Screens deposited in PubChem BioAssay by National Center for Advancing Translational Sciences (NCATS).
